Measured values reported in PubChem BioAssay AID624417 (National Center for Advancing Translational Sciences (NCATS), 2012).
In all, about 410,000 compounds went through this assay and about 6,400 (1.6%) were called active. Not shown: some 20% with an inconclusive outcome. Calls come from the whole dose curve; as a rule, active = well fitted inhibition curve with a large enough effect; inconclusive = small, poorly fitted or top-dose-only effect; inactive = no such curve, though single readings can be large or run the other way. The entries come from a sample that favours actives as a whole. Entries that show only a call come without a potency.
Note: nearly all actives have a fitted effect of over 55% in size.
Potency is the fitted concentration of half-maximal effect.

Each compound was assayed against Glucagon-like peptide 1 receptor (Homo sapiens) (UniProt P43220) (assay: qHTS of GLP-1 Receptor Inverse Agonists (Inhibition Mode)). Conditions: HEK293 GLP-1R CRE-luciferase, luminescence, 24 h; series mostly up to 38.3 µM.
Chain of Glucagon-like peptide 1 receptor (Homo sapiens) (P43220 whole entry, looked up): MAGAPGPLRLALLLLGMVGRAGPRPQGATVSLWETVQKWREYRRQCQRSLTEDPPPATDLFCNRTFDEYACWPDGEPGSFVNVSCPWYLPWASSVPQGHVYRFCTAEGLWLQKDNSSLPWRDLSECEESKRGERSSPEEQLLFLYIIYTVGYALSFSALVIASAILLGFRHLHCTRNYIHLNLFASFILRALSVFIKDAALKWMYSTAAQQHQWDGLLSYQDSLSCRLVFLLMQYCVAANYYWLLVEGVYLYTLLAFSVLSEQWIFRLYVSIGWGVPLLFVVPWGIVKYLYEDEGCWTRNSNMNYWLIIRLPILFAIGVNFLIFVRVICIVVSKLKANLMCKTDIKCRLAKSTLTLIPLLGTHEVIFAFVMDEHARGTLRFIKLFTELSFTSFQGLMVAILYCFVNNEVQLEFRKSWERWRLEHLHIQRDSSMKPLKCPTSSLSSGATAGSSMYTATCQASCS
Excerpt: The overall goal of this project was to develop a novel assay for discovering small molecule ligands for class B1 G protein-coupled receptors (GPCRs). Very few agonists (or inverse agonists in inhibition mode) with generally weak activity for this entire group of physiologically important receptors are known to date. To establish proof-of-principle that this critical bottleneck can be overcome with a suitable screening approach, our studies focused on the class B1 receptor for glucagon-like peptide-1 (GLP-1R), a potential therapeutic target for diabetes and neurodegenerative disease. The assay was developed using a cell-based functional readout. Toward this goal, stably transfected HEK293 cell clones were established that co-express (i) a cAMP-responsive luciferase reporter gene, and (ii) constitutively active GLP-1R that upon ligand interaction inhibit (inverse agonists) the luciferase activity. In addition, two control cell lines were developed: (i) one that express only the cAMP-responsive reporter gene to enable initial exclusion of GLP-1R independent effects of candidate probes; and (ii) one with the reported gene cloned with another constitutively active orphan receptor GPR119 to enable exclusion of GLP-1R independent inhibitor effects of candidate inverse agonists. To that end, this assay was optimized for 1536-well format and screened against the MLSMR. […] NIH Molecular Libraries Probe Production Network [MLPCN] NIH Chemical Genomics Center [NCGC] Grant: NS064851 PI Name: Martin Beinborn, Tufts Medical Center
Six ul of cell suspension (200 cells/uL in DMEM + 10% Nu serum + 1% pen-strep) is dispensed in a white solid 1536-well plate. The plates are incubated for 12 hours at 37 deg C at 5% CO2 followed by addition of 23 nL compounds. After 24 hr incubation at 37 deg C and 5% CO2, 3 uL of luciferase assay detection reagent is added. A luminescence read is obtained on the PerkinElmer Viewlux after 12 min incubation at room temperature.
In the case of COc1cc(-n2c(=S)[nH]c3ccc(C)cc3c2=O)c(Cl)cc1Cl, the Potency is reported as 12.6 µM (active). In the case of O=C1NC(=O)C(Cc2ccccc2)C(=O)N1, the Potency is reported as “inactive”. With COc1ccc(C2CC(c3cccs3)=NN2c2nc(C)c(C(C)=O)s2)cc1OC (centres undefined) the Potency was “inactive”. For COc1cccc(-c2nc3ccc(N4CCN(C)CC4)cc3[nH]2)c1, the Potency was 1.12 µM (active). For CC(=O)Nc1cc(-c2cccc(CO)c2)cn2c(-c3cccc(C(F)(F)F)c3)cnc12, the Potency was “inactive”. Cn1cc(/C=C/c2nc3ccccc3c(=O)n2-c2ccccc2)c2ccccc21 was tested, and the Potency was “inactive”. COc1ccc(-c2nn(CCC#N)cc2C(=O)Nc2ccc(C(C)=O)cc2)cc1 was tested, and the Potency was “inactive”. In the case of O=C(CN1CCCCC1)Nc1ccc(Br)cc1C(=O)c1ccccc1Cl, the Potency is reported as 10 µM [GLP-1R form is constitutively active] (active). In the case of CC(=O)C1(O)CCC2C3CCC4=C(Cl)C(=O)CCC4(C)C3CCC21C (centres undefined), the Potency is reported as “inactive”. In the case of COc1cccc(C(=O)Nc2ccc(-c3cc(C(F)(F)F)nn3-c3ccccc3)cc2)c1, the Potency is reported as 7.94 µM [GLP-1R form is constitutively active] (active). In the case of COC(=O)C1=C(c2cccc(OCc3ccccc3)c2)C[C@@H]2CC[C@H]1N2C(=O)NCc1ccc(Br)cc1, the Potency is reported as 12.6 µM (active). For COC(=O)CN(CCCl)P1(=O)OCCCN1CCCl (centres undefined), the Potency was “inactive”. With O=C1NCN(c2ccccc2)C12CCN(C(c1cccs1)c1nnnn1C1CCCCC1)CC2 (centres undefined) the Potency was “inactive”. For CC12CCC3C(CCC4CC(=O)CCC43C)C1CC(=NO)C2=O (centres undefined), the Potency was “inactive”. For CC1CNCCN1c1ccc(Cl)cc1 (centres undefined), the Potency was “inactive”. With CC12CCC(O)CC1CCC1C2CCC2(C)C(C(=O)CC(O)C(F)(F)F)CCC12 (centres undefined) the Potency was “inactive”. With COc1ccc(C2C=C(C)Oc3c2c(=O)oc2ccccc32)cc1OC (centres undefined) the Potency was “inactive”. With CCC(C)(O)C(=O)OC1C(=O)OC2CC3C(C)=CC(=O)C(O)C3(C)C3C4(O)OCC23C1C(C)C4O (centres undefined) the Potency was “inactive”. In the case of CCN1C(=O)NC(=O)C2(CCCC2)C1=O, the Potency is reported as “inactive”. With CCC1(CC(C)c2ccccc2)C(=O)NC(=O)NC1=O (centres undefined) the Potency was “inactive”. In the case of COc1ccc(C(=O)C2CCCN(Cc3ccc(C)s3)C2)cc1OC (centres undefined), the Potency is reported as “inactive”. In the case of S=C(NCCc1ccccc1)N1Cc2cc(N3CCOCC3)ccc2-n2nncc2C1, the Potency is reported as “inactive”. In the case of Cc1ccc(S(=O)(=O)N(C)c2ccc(C(=O)NCC3(N(C)C)CCCCC3)cc2)cc1, the Potency is reported as 3.16 µM [GLP-1R form is constitutively active] (active). For O=C1NC(=O)C(CCOc2ccccc2)(CCc2ccccc2)C(=O)N1, the Potency was “inactive”. In the case of Cc1ccc(OC(=O)N(C)C[C@@H]2OCc3cnnn3CCCC(=O)N([C@H](C)CO)C[C@@H]2C)cc1, the Potency is reported as “inactive”. In the case of O=P(OC1=CCCCC1)(c1ccccc1)c1ccccc1, the Potency is reported as “inactive”. CC1CC=CCC12C(=O)NC(=S)NC2=O (centres undefined) was tested, and the Potency was “inactive”. In the case of C[C@H]1CN([C@@H](C)CO)C(=O)CCCn2nncc2CO[C@H]1CN(C)C(=O)Oc1ccccc1, the Potency is reported as “inactive”. With C[C@H]1CN([C@@H](C)CO)C(=O)CCCn2nncc2CO[C@H]1CN(C)C(=O)Oc1cccc2ccccc12 the Potency was “inactive”. With O=C1C2(Cl)C3(Cl)C4(Cl)C(Cl)(Cl)C5(Cl)C3(Cl)C1(Cl)C5(Cl)C24Cl (centres undefined) the Potency was 4.47 µM (active). With Cc1ccsc1C(=O)C1CCCN(Cc2ccc(O)cc2)C1 (centres undefined) the Potency was “inactive”. In the case of O=Cc1cn(Cc2ccc(F)cc2Cl)c2ccccc12, the Potency is reported as 10 µM (active). For CCC(=O)OC(Cc1ccccc1)(c1ccccc1)C(C)CN(C)C (centres undefined), the Potency was “inactive”. For COC(=O)C1=C(c2ccc(OCc3ccccc3)cc2)C[C@@H]2CC[C@H]1N2C(=O)NCc1cccc(F)c1, the Potency was 4.47 µM (active). With CCn1cc(CN2CCCC(C(=O)c3cccc(C(F)(F)F)c3)C2)cn1 (centres undefined) the Potency was “inactive”. CCOC(=O)C1(Cc2ccc(Cl)cc2)CCN(C(C)CCn2cccn2)CC1 (centres undefined) was tested, and the Potency was 7.94 µM [GLP-1R form is constitutively active] (active). In the case of COc1ccc(NC(=O)N2Cc3ccccc3-n3nncc3C2)cc1, the Potency is reported as “inactive”. In the case of COc1ccc2c(c1)NP(=S)(c1ccccc1)N2 (centres undefined), the Potency is reported as “inactive”. With CC1C(=O)OC2CCN3CC=C(COC(=O)C(C)(O)C1(C)O)C23 (centres undefined) the Potency was “inactive”. O=C(CCN1CCCCC1)NCC(=O)Nc1ccc(Br)cc1C(=O)c1ccccc1 was tested, and the Potency was “inactive”. With O=C1C2CCN(CC2)C1(CO)CO the Potency was “inactive”. For COC(=O)C1=C(c2ccc(F)cc2OCc2ccccc2)C[C@@H]2CC[C@H]1N2C(=O)NCc1ccc(Cl)cc1, the Potency was “inactive”. COc1cc(C(=O)N2Cc3ccc(Br)cc3-n3nncc3C2)cc(OC)c1OC was tested, and the Potency was “inactive”. COC(=O)C1=C(c2ccc(OCc3ccccc3)cc2)C[C@@H]2CC[C@H]1N2C(=O)NCc1ccc(Cl)cc1 was tested, and the Potency was “inactive”. With O=c1c2ccccc2[nH]c(=S)n1-c1cccc(Cl)c1 the Potency was “inactive”. For CCOC(=O)CNC(=O)N1Cc2cc(N3CCCCC3)ccc2-n2nncc2C1, the Potency was “inactive”. For COC1C(O)C(C)OC(OC2CCC3(C=O)C(CCC4C3CCC3(C)C(C5=CC(=O)OC5)CCC43O)C2)C1O (centres undefined), the Potency was “inactive”. CC(C)CN1Cc2cc(N3CCCCC3)ccc2-n2nncc2C1 was tested, and the Potency was “inactive”. With Oc1ccc2c3c1OC1[C@H](O)CC[C@@]4(O)[C@@H](C2)N(CC2CC2)CC[C@]314 (some centres undefined) the Potency was “inactive”. In the case of O=C(NC1CCCCC1)N1Cc2cc(N3CCCCC3)ccc2-n2nncc2C1, the Potency is reported as “inactive”. In the case of CSCCC(c1nnnn1C(C)(C)C)N1CCC(n2c(=O)[nH]c3ccccc32)CC1 (centres undefined), the Potency is reported as “inactive”. In the case of c1ccc(N2Cc3ccccc3-n3nncc3C2)nc1, the Potency is reported as “inactive”. C=C(C)C1(CCCC)C(=O)NC(=S)NC1=O was tested, and the Potency was “inactive”. For C[C@]12CCC3C(CC[C@H]4[C@H](O)[C@H](O)CC[C@]34C)C1CC[C@@H]2O (some centres undefined), the Potency was “inactive”. CC1([N+](=O)[O-])COP(=O)(Nc2ccc(F)cc2)OC1 (centres undefined) was tested, and the Potency was “inactive”. CCCCOc1ccc(C(=O)N2CC(=O)Nc3ccc(Br)cc3C2c2ccc(F)cc2)cc1 (centres undefined) was tested, and the Potency was 10 µM [GLP-1R form is constitutively active] (active). O=c1c2ccccc2nc(/C=C/c2ccc(F)cc2)n1-c1ccccc1O was tested, and the Potency was “inactive”. With O=c1c2ccccc2nc(CBr)n1-c1ccc(Cl)cc1 the Potency was “inactive”. CCOC(=O)[C@]12Cc3ccccc3[C@H]1N(C1CCCCC1)C(=O)c1cc(OC)ccc12 was tested, and the Potency was 5.62 µM (active).
